Only some compounds are listed: those with a hit (about 7.4% of all), similar ones and a draw of the others.
ELG1 genotox – inducers of genotoxicity in HEK293T ELG1-luciferase cells; Potency, µM (top dose mostly 46 µM), for inactives: top-dose activity change, positive = activation, most hits filed as activators; actives 1.3% (n = 330,000); HEK293T ELG1-luciferase reporter, luminescence, 16 h; note: % of control where 0% means no effect; nearly all actives have a fitted effect of over 60% in size
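16 hr compound incubation (37 °C, 5% CO2) of HEK293T cells carrying luciferase-tagged ELG1; luciferase then measured by ONE-Glo luminescence after 30 min at RT.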
FLuc counter – counter-screen for miR-21 project: firefly luciferase inhibitors or activators | purified FLuc, Km substrates, luminescence inhibition | P08659 | actives 6.9% (n = 360,000) | Potency, µM (top dose mostly 57.5 µM), inactives show at the top dose activity change, negative = inhibition, most hits filed as inhibitors;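 note: plate controls were vehicle for no effect and reference inhibitor for full effect; nearly all actives have a fitted effect of over 55% in size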
Target sequence (P08659 whole entry, looked up): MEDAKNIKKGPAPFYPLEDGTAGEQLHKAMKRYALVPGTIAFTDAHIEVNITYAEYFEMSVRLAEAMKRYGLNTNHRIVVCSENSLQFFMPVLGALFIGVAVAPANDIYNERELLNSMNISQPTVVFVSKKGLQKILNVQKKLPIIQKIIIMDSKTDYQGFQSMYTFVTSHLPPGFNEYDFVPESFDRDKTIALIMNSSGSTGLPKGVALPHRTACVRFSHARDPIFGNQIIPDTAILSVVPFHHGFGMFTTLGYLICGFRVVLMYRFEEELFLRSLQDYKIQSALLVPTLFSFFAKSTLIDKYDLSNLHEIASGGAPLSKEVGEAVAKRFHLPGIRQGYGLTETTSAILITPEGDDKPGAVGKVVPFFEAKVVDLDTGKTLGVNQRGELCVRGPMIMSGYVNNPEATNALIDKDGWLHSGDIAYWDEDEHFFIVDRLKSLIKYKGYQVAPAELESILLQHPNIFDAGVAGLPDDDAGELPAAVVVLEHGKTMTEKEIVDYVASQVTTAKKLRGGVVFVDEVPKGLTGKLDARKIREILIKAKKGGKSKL
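Purified P. pyralis luciferase (10nM final) with 10uM D-luciferin and 10uM ATP (Km levels) in 50mM Tris acetate pH 7.5, 10mM Mg acetate, 0.01% Tween-20, 0.05% BSA; qHTS 6-point titration, ~60 µM downward; luminescence read.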
NPC1 promoter act – activators of NPC1 promoter | Huh7 NPC1 promoter luciferase reporter, 24 h | Potency, µM (titrated, usually from 9.22 µM), without a hit: at the highest dose activation, hits mostly activators | actives 2.4% (n = 320,000); note: % of control where 0% means no effect; nearly all actives have a fitted effect of over 60% in size
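Readout is luciferase luminescence, reflecting NPC1 promoter activation in stably transfected Huh7 cells after 24 h compound exposure at 37 °C in reduced-serum medium with 10% FBS.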
Rab9 prom act – activates the Rab9 promoter; Huh7 Rab9 promoter-luciferase reporter, luminescence, 24 h; Potency, µM (highest dose often 9.22 µM), without a hit: at the top dose activation, negative = inhibition, most hits filed as activators; actives 2.8% (n = 320,000); AID 485297; note: % of control where 0% means no effect; nearly all actives have a fitted effect of over 60% in size
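Stable Rab9-luc Huh7, 1500 cells/well, 2 h settle; cmpd in DMSO, 24 h, 37 °C/5% CO2; luciferase reagent 10 min RT; luminescence.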
SMN2 splice enh – enhancers of SMN2 splice variant expression | HEK293 SMN2-luciferase splicing reporter, luminescence, 30-36 h | Potency, µM (top dose mostly 46.1 µM), for inactives: at the top dose activity change, positive = activation, most hits filed as activators | actives 2.8% (n = 210,000) | AID 1458; note: % of control where 0% means no effect; nearly all actives have a fitted effect of over 55% in size
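qHTS luciferase splicing reporter: luminescence rises when SMN2 exon 7 is included in transfected HEK293 cells. Compound exposure lasted 30-36 h at 37C, with 4.5 mM final sodium butyrate as control, followed by a ONE-Glo read.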
An asterisk follows results filed as active; [ ] = another dose, or the depositor's remark. Calls come from the whole dose curve; as a rule, active = well fitted curve in the direction sought with a large enough effect; inconclusive = small, poorly fitted or top-dose-only effect, or another doubt; inactive = no such curve, though single readings can be large; an effect the other way counts as inactive or inconclusive. Potency is the fitted concentration of half-maximal effect.

CN1CCN(C(=O)COc2ccc(-c3nc4ccccc4s3)cc2)CC1 was read as ELG1 genotox inconclusive, FLuc counter 0.151µM*, NPC1 promoter act 0.631µM*, Rab9 prom act 0.316µM* and SMN2 splice enh 3.98µM*.
Screening CCOC(=O)CBr returned SMN2 splice enh 3.6%.
For Cc1cc(N2CCOCC2)nc2ccc(NC(=O)CCC(=O)N3CCC4(CC3)OCCO4)cc12 the results were ELG1 genotox 12.4%, FLuc counter 15.1µM*, NPC1 promoter act 25.9% and Rab9 prom act 18.9%.
Screening N#CC(C#N)=NNc1ccc(OC(F)(F)F)cc1 returned SMN2 splice enh -43.9%.
COC1=CC(=O)OC(CCc2ccccc2)C1 (centres undefined) was read as SMN2 splice enh -4.5%.
`O=c1c2ccccc2nc(/C=C/c2cccnc2)n1Cc1ccccc1` gave ELG1 genotox -5.0%, FLuc counter 26.9µM*, NPC1 promoter act -3.9% and Rab9 prom act -5.0%.
`O=C(NCc1ccccc1)c1cccn(Cc2ccccc2)c1=O` gave ELG1 genotox -5.9%, FLuc counter -0.4%, NPC1 promoter act -0.8% and Rab9 prom act -5.6%.
For CC(C)(C)c1ccc(OCCON2C(=O)CCC2=O)c(Cl)c1 the results were ELG1 genotox inconclusive, FLuc counter 15.1µM*, NPC1 promoter act -8.7%, Rab9 prom act 0.4% and SMN2 splice enh -5.6%.
Screening O=c1[nH]c(=O)n(-c2ccc(F)cc2)c(O)c1/C=C1\C=Nc2ccccc21 returned ELG1 genotox -0.8%, FLuc counter 5.9%, NPC1 promoter act 1.1% and Rab9 prom act -4.1%.
`C(=NC1CCCCC1)=NC1CCCCC1` gave SMN2 splice enh 0.1%.
Cc1ccc(S(=O)(=O)CC(=O)c2cc(C)c(OC(=O)N(C)C)c(C)c2)cc1 was read as ELG1 genotox 3.4%, FLuc counter -12.3%, NPC1 promoter act 2.2%, Rab9 prom act -4.0% and SMN2 splice enh -12.7%.
Cc1cccc(N2CCc3c2nc2ccccc2c3N)c1 was read as ELG1 genotox -18.3%, FLuc counter 21.3µM*, NPC1 promoter act 24.0%, Rab9 prom act 6.7% and SMN2 splice enh -4.7%.
`O=C(Oc1ccc2cc(Br)ccc2c1)N1CCCCCC1` gave ELG1 genotox 23.1µM*, FLuc counter 6.75µM*, NPC1 promoter act inconclusive, Rab9 prom act 3.98µM* and SMN2 splice enh inconclusive.
O=C1NC(=O)N(CC2CCCO2)C(=O)/C1=C/c1cccs1 (centres undefined) was read as ELG1 genotox 8.0%, FLuc counter inconclusive, NPC1 promoter act -1.2% and Rab9 prom act -2.0%.
Screening Clc1cccc(C(Cl)(Cl)Cl)n1 returned SMN2 splice enh -3.7%.
`COc1ccc(NC2CC(=O)N(C(C)C)C2=O)cc1` (centres undefined) gave ELG1 genotox 4.11µM*, FLuc counter 15.1µM*, NPC1 promoter act inconclusive, Rab9 prom act 3.16µM* and SMN2 splice enh 15.8µM*.
Screening O=C(O)/C=C\C(=O)Nc1ccc(Oc2ccc(Br)cc2)cc1 returned ELG1 genotox -0.5%, FLuc counter 19µM*, NPC1 promoter act -0.7%, Rab9 prom act -2.5% and SMN2 splice enh -11.7%.
For COc1ccccc1NC(=O)c1oc2ccccc2c1NC(=O)c1ccccc1C(F)(F)F the results were FLuc counter 10.7µM* and SMN2 splice enh -5.5%.
`Cc1ccc(C(=O)n2c(N)nc3ccccc32)cc1` gave ELG1 genotox 0.206µM*, FLuc counter 0.19µM*, NPC1 promoter act inconclusive, Rab9 prom act 0.1µM* and SMN2 splice enh 0.398µM*.
Screening ClC=CCl returned SMN2 splice enh -1.8%.
For N/C(=N\N=C/c1ccc(-c2ccc(O)c(C(=O)O)c2)o1)N[N+](=O)[O-] the results were ELG1 genotox 1.5%, FLuc counter 26.9µM*, NPC1 promoter act -3.7%, Rab9 prom act 5.9% and SMN2 splice enh 1.1%.
For CC(Cc1ccccc1)NC(=O)C(c1ccc(N)cc1)c1ccc(N)cc1 (centres undefined) the results were ELG1 genotox 0.5%, FLuc counter 1.1%, NPC1 promoter act 1.5% and Rab9 prom act 4.7%.

Bioassay records as filed in PubChem BioAssay.
